Columns and labels:
[1] = molecular target: T1, Testis-specific serine/threonine-protein kinase 1 (Homo sapiens) (UniProt Q9BXA7); settings: at 1 µM
T1 sequence (whole entry): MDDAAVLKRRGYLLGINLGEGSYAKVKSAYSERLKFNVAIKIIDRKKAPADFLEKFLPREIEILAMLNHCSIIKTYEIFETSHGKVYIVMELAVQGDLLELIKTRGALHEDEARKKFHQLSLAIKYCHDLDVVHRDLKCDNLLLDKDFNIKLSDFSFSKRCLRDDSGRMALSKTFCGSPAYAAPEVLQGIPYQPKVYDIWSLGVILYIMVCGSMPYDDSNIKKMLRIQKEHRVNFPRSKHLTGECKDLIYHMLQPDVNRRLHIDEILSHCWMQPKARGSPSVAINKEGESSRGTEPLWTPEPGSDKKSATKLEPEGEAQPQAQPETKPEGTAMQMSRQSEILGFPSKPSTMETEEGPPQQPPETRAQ

[2] = molecular target: T1, Testis-specific serine/threonine-protein kinase 1 (Homo sapiens); settings: at 10 µM
[3] = molecular target: Angiopoietin-1 receptor (Homo sapiens) (UniProt Q02763); settings: at 1 µM
[4] = molecular target: Angiopoietin-1 receptor (Homo sapiens) (UniProt Q02763); settings: at 10 µM
[5] = molecular target: High affinity nerve growth factor receptor (Homo sapiens) (UniProt P04629); settings: at 1 µM
[6] = molecular target: High affinity nerve growth factor receptor (Homo sapiens) (UniProt P04629); settings: at 10 µM
[7] = molecular target: BDNF/NT-3 growth factors receptor (Homo sapiens) (UniProt Q16620); settings: at 1 µM
[8] = molecular target: BDNF/NT-3 growth factors receptor (Homo sapiens) (UniProt Q16620); settings: at 10 µM
[9] = molecular target: T2, Tyrosine-protein kinase TXK (Homo sapiens) (UniProt P42681); settings: at 1 µM
T2 sequence (whole entry): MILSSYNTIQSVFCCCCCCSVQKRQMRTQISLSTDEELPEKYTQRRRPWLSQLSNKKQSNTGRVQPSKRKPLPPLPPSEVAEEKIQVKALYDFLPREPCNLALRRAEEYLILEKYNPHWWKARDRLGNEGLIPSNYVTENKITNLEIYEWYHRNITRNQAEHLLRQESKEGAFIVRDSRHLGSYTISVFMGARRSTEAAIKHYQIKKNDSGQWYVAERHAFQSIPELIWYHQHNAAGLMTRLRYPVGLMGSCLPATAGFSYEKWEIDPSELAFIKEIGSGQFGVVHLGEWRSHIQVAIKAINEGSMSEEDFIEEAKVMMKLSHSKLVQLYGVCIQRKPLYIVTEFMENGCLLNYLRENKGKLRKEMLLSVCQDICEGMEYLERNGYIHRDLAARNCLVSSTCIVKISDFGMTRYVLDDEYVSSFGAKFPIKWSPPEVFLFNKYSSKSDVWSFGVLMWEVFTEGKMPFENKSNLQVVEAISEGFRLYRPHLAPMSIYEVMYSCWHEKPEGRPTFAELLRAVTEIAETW

[10] = molecular target: T2, Tyrosine-protein kinase TXK (Homo sapiens); settings: at 10 µM
[11] = molecular target: T3, Serine/threonine-protein kinase ULK2 (Homo sapiens) (UniProt Q8IYT8); settings: at 1 µM
T3 sequence (whole entry): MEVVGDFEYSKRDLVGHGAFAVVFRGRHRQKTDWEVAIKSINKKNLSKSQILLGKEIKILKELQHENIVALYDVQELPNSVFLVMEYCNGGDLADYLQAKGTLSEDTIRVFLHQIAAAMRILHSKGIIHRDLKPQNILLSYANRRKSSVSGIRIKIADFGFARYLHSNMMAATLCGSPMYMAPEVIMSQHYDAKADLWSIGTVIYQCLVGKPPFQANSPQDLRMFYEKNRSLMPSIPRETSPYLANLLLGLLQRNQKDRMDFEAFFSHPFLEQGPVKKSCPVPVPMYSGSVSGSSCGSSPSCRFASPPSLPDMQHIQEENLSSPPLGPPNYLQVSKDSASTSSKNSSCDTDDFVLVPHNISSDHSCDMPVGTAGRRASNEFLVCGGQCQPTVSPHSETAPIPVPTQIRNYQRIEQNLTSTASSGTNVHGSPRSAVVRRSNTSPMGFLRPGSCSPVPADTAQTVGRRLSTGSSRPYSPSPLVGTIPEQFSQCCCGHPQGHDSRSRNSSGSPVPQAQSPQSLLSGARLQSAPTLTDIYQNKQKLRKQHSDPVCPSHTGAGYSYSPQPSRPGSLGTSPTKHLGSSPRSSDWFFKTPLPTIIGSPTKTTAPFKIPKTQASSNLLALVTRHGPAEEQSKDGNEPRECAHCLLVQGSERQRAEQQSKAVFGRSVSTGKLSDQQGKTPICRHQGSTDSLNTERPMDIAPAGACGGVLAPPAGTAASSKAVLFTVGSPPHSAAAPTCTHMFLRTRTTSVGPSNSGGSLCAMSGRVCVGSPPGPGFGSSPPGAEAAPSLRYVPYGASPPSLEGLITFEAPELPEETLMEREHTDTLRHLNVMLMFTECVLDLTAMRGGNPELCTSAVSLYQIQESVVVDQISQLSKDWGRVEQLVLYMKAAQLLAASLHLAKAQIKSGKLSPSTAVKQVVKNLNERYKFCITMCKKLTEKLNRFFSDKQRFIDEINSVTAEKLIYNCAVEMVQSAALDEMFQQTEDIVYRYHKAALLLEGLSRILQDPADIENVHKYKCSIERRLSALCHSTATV

[12] = molecular target: T3, Serine/threonine-protein kinase ULK2 (Homo sapiens); settings: at 10 µM
[13] = molecular target: T4, Serine/threonine-protein kinase ULK3 (Homo sapiens) (UniProt Q6PHR2); settings: at 1 µM
T4 sequence (whole entry): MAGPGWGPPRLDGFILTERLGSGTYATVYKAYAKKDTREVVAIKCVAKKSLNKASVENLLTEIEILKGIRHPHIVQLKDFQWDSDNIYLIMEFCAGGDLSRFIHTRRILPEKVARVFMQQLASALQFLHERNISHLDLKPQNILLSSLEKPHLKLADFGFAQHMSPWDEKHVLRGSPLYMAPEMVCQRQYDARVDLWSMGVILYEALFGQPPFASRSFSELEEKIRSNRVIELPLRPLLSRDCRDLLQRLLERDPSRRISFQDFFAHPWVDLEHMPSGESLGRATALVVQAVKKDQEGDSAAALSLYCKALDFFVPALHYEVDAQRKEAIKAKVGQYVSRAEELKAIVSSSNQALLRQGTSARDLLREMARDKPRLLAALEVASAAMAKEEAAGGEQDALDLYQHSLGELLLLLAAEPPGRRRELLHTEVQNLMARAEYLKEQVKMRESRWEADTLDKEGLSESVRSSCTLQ

[14] = molecular target: T4, Serine/threonine-protein kinase ULK3 (Homo sapiens); settings: at 10 µM
[15] = molecular target: T5, Testis-specific serine/threonine-protein kinase 2 (Homo sapiens) (UniProt Q96PF2); settings: at 10 µM
T5 sequence (whole entry): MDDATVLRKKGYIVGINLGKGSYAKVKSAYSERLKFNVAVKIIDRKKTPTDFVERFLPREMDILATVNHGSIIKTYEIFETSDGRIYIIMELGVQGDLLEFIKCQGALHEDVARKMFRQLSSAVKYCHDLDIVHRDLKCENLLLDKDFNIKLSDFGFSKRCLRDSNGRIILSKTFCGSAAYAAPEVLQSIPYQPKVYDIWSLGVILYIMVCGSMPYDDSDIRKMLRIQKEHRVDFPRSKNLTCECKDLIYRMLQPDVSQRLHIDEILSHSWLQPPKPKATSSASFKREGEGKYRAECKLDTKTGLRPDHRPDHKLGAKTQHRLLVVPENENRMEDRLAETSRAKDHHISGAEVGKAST

[16] = molecular target: T6, Tyrosine-protein kinase Tec (Homo sapiens) (UniProt P42680); settings: at 10 µM
T6 sequence (whole entry): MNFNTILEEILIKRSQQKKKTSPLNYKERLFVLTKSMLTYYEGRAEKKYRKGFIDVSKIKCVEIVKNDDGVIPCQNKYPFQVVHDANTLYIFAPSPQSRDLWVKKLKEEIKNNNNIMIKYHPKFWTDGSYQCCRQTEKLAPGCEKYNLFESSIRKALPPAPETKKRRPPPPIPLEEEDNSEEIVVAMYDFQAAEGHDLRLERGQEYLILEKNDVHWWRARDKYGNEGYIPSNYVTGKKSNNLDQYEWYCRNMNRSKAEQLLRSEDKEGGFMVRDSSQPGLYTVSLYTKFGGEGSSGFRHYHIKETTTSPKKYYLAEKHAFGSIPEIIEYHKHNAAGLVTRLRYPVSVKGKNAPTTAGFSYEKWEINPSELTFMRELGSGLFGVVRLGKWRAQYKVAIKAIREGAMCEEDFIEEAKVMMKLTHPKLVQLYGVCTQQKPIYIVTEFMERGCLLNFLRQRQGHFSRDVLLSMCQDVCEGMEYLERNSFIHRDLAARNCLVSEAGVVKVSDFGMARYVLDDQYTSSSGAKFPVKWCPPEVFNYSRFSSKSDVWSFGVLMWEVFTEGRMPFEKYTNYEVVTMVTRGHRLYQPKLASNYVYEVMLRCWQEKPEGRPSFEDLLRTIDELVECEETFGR

[17] = molecular target: Serine/threonine-protein kinase VRK2 (Homo sapiens) (UniProt Q86Y07); settings: at 1 µM
[18] = molecular target: Serine/threonine-protein kinase VRK2 (Homo sapiens) (UniProt Q86Y07); settings: at 10 µM
[19] = molecular target: T6, Tyrosine-protein kinase Tec (Homo sapiens); settings: at 1 µM
[20] = molecular target: Serine/threonine-protein kinase WNK2 (Homo sapiens) (UniProt Q9Y3S1); settings: at 1 µM;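 further: residual WNK2 kinase activity expressed as percent of uninhibited control, assayed in MOPS buffer at pH 7.0 containing EDTA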

High affinity nerve growth factor receptor (Homo sapiens), sequence (P04629 33-796 limits assumed): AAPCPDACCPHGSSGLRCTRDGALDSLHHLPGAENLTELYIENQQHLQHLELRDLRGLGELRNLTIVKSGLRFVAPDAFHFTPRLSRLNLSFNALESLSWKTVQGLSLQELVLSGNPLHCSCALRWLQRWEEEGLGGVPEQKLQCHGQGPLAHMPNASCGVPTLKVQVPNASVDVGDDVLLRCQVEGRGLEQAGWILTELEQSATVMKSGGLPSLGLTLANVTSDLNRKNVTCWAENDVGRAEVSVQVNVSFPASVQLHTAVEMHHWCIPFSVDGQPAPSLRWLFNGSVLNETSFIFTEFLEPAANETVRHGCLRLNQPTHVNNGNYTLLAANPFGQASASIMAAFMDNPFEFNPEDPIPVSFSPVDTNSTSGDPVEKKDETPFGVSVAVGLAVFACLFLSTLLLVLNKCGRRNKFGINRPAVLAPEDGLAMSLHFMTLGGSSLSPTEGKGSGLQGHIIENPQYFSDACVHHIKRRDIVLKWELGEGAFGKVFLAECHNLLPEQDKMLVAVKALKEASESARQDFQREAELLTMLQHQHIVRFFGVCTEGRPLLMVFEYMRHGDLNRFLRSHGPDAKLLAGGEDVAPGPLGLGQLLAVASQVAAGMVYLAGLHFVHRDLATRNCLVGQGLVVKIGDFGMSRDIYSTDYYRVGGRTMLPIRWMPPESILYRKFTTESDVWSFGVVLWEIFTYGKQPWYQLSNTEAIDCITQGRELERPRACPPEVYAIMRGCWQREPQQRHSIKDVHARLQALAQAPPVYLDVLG
BDNF/NT-3 growth factors receptor (Homo sapiens), sequence (Q16620 32-822 limits assumed): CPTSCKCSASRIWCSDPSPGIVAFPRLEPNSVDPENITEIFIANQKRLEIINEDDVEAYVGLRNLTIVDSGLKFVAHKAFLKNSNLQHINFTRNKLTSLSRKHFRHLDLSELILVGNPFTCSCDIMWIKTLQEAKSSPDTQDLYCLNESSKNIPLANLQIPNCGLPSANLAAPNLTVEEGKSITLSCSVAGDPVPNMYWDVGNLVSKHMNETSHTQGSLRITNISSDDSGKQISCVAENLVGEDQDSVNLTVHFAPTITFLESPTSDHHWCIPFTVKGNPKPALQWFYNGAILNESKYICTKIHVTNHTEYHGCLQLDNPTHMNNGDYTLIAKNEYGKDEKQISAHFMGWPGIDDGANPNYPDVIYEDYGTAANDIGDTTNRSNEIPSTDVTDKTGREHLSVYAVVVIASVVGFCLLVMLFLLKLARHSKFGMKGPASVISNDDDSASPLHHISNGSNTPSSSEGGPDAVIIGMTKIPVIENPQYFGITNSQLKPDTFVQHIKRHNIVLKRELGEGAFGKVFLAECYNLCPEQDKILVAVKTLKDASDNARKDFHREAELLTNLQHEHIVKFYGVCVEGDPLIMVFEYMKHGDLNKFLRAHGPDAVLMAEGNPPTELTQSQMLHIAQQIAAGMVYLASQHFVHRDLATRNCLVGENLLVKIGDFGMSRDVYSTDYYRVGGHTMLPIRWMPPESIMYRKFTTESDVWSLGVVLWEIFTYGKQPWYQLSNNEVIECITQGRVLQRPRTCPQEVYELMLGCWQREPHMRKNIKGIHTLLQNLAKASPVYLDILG
Serine/threonine-protein kinase VRK2 (Homo sapiens), sequence (Q86Y07 whole entry): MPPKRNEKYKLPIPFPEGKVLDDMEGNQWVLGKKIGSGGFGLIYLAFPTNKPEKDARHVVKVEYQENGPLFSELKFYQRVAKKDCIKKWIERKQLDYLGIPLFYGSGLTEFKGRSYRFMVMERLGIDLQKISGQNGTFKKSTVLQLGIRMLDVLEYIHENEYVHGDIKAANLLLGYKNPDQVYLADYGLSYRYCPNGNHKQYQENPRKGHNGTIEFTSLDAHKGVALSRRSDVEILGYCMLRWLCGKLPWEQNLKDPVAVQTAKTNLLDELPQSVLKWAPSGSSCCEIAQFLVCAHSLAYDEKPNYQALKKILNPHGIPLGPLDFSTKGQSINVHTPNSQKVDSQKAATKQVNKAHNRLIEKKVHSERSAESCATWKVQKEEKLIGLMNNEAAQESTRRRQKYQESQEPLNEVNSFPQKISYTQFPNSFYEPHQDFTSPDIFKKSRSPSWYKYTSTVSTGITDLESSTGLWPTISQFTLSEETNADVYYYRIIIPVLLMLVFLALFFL
Angiopoietin-1 receptor (Homo sapiens), sequence (Q02763 whole entry): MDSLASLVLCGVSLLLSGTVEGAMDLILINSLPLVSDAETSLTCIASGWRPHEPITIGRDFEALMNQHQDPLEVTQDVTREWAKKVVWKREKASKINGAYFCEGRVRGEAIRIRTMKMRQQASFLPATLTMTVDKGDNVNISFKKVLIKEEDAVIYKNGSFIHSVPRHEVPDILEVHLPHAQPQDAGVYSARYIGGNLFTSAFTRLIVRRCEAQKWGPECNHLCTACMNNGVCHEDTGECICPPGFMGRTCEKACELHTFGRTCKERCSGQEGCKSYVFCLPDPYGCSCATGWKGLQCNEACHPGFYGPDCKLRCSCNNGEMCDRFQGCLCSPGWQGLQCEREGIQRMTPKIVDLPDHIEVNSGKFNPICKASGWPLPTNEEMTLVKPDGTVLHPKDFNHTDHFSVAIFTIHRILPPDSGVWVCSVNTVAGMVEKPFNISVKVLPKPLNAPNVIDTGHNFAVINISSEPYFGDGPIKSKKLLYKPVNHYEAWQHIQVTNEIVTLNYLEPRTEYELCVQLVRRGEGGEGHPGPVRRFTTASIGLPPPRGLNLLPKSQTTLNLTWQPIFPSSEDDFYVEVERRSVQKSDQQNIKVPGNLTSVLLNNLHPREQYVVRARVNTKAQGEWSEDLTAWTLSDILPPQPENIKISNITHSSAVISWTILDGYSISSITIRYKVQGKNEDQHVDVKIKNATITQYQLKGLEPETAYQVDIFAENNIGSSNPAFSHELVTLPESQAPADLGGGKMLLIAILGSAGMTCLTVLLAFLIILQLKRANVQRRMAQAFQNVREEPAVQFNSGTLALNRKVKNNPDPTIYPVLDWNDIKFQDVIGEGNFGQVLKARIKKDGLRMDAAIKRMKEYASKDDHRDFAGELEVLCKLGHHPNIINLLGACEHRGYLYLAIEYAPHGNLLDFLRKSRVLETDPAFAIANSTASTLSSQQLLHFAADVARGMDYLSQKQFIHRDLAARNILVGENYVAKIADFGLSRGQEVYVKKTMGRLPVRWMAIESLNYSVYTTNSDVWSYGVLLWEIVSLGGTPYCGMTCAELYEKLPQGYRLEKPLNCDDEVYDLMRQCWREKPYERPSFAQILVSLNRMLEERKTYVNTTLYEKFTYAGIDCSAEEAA

Structure (SMILES) | residual activity [1] | residual activity [2] | residual activity [3] | residual activity [4] | residual activity [5] | residual activity [6] | residual activity [7] | residual activity [8] | residual activity [9] | residual activity [10] | residual activity [11] | residual activity [12] | residual activity [13] | residual activity [14] | residual activity [15] | residual activity [16] | residual activity [17] | residual activity [18] | residual activity [19] | residual activity [20]
CC(C)(C)c1nc2c3ccc(F)cc3c3c(=O)[nH]ccc3c2[nH]1 | 42% | 60% | 78% | 64% | 3% | 6% | 71% | -2% | 63% | 57% | 26% | 25% | 56% | 13% |  |  |  |  |  | 
O=S(=O)(NCCNC/C=C/c1ccc(Br)cc1)c1cccc2cnccc12 | 100% | 67% |  | 69% |  | 78% |  |  | 74% | 61% |  |  |  |  |  |  |  |  |  | 
O=c1cc(N2CCNCC2)oc2c(-c3ccccc3)cccc12 | 101% | 93% | 69% | 78% |  |  |  |  |  | 98% | 100% | 95% | 101% | 92% | 82% | 80% | 95% (inactive) | 90% |  | 
CCN(CC)CCNC(=O)c1c(C)[nH]c(/C=C2\C(=O)Nc3ccc(Cl)cc32)c1C | 8% | 0% | 56% | 19% | -1% | 0% | 40% | -12% | 70% | 21% | 23% | 2% | 17% | 2% | 26% | 29% |  |  | 78% | 
CC(C)(C)n1nc(Cc2cccc3ccccc23)c2c(N)ncnc21 | 96% | 90% | 71% | 28% | 80% | 17% | 45% | 24% | 43% | 7% | 106% | 95% | 109% | 90% |  | 10% | 92% (inactive) | 68% | 53% | 98% (inactive)
CC(C)N(CCC(=O)c1ccc2ccccc2c1)Cc1ccccc1 | 81% | 78% |  |  |  |  |  |  |  | 42% |  |  |  | 86% |  | 73% | 100% (inactive) | 86% |  | 
CC(C)c1nn(-c2c(Cl)cccc2Cl)c2nc(Cc3ccc(OCCO)cc3)[nH]c(=O)c12 | 91% | 94% |  | 86% | 87% | 74% |  | 79% | 96% | 99% | 81% | 49% | 84% | 45% | 79% | 85% | 100% (inactive) | 96% | 90% | 108% (inactive)

Source: ChEMBL document CHEMBL2218924, “A broad activity screen in support of a chemogenomic map for kinase signalling research and drug discovery” (Biochem J, 2013)
